This is part of a sample that, as a whole, favours compounds with a hit. Of some 83,000 tested, about 20% had one in any assay.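 Compound tested at a single concentration for 48 hours in 96-well plates; a percent growth value below 10 was scored as active.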 Values without a mark were called inactive. Active and inactive are the calls of the source.
Tests used:
Test in all cases: NCI-60 one-dose screen, 48 h (100 = growth as untreated, 0 = no growth, -100 = all killed)
Details in all cases: 10 µM unless noted
DU-145 prostate = system: DU-145 prostate
K-562 leukemia = system: K-562 leukemia
MALME-3M melanoma = system: MALME-3M melanoma
MDA-MB-231 breast = system: MDA-MB-231 breast
RXF 393 renal = system: RXF 393 renal
SF-268 CNS = system: SF-268 CNS
SF-295 CNS = system: SF-295 CNS
SF-539 CNS = system: SF-539 CNS
UACC-257 melanoma = system: UACC-257 melanoma
M14 melanoma = system: M14 melanoma
HCT-15 colon = system: HCT-15 colon
HT29 colon = system: HT29 colon
SNB-75 CNS = system: SNB-75 CNS
SNB-19 CNS = system: SNB-19 CNS
PC-3 prostate = system: PC-3 prostate
SK-MEL-5 melanoma = system: SK-MEL-5 melanoma
UACC-62 melanoma = system: UACC-62 melanoma
LOX IMVI melanoma = system: LOX IMVI melanoma
SK-MEL-28 melanoma = system: SK-MEL-28 melanoma
U251 CNS = system: U251 CNS

| SMILES | growth (DU-145 prostate) | growth (K-562 leukemia) | growth (MALME-3M melanoma) | growth (MDA-MB-231 breast) | growth (RXF 393 renal) | growth (SF-268 CNS) | growth (SF-295 CNS) | growth (SF-539 CNS) | growth (UACC-257 melanoma) | growth (M14 melanoma) | growth (HCT-15 colon) | growth (HT29 colon) | growth (SNB-75 CNS) | growth (SNB-19 CNS) [%] | growth (PC-3 prostate) | growth (SK-MEL-5 melanoma) | growth (UACC-62 melanoma) | growth (LOX IMVI melanoma) | growth (SK-MEL-28 melanoma) | growth (U251 CNS) |
| --- | --- | --- | --- | --- | --- | --- | --- | --- | --- | --- | --- | --- | --- | --- | --- | --- | --- | --- | --- | --- |
| CCCn1nc(C(=O)N(C)Cc2ccccc2)c2c1CCC(N1CCc3ccccc31)C2 (configuration not stated) | 109% | 86.7% | 112% | 108% | 90.3% | 96.4% | 92.1% | 104% | 109% | 99% | 96.3% | 102% | 100% | 90.2 | 77.2% | 99.7% | 85.2% | 100% | 106% | – |
| CCNC(=O)Oc1ccc(/C(=C(/C)Cc2ccc(OC)cc2)c2ccc(OCCN3CCCCC3)cc2)cc1 | 83.5% | 0.352% (active) | 68.1% | 78.4% | 61.6% | 70% | 82.6% | 82.9% | 95.3% | -14.2% (active) | 38.9% | 1.16% (active) | 69% | 76 | 55.6% | – | 58.4% | 60.9% | 67.6% | 47.5% |
| COc1ccc(N2CCC(=S)NC2=S)cc1 | 108% | 100% | 101% | 103% | 119% | 94.2% | 101% | 99.9% | 102% | 109% | 101% | 104% | 71.6% | 94.5 | 107% | 98.2% | 90.3% | 95.3% | 113% | – |
| CC(C)(C)n1cc(-c2ccnc(NCCCNS(=O)(=O)c3cccc4ccccc34)c2)c(-c2cccc(F)c2)n1 | 89.4% | 30.8% | 113% | 80.6% | 76.8% | 85.2% | 63.9% | 72.4% | 94.4% | 73.3% | 44.6% | 27.6% | 67.2% | 86.3 | 55.8% | 74.5% | 80.5% | 54.7% | 99.9% | – |
| COc1cc(NC(=O)c2cncnc2Nc2ccc3c(ccn3Cc3ccccn3)c2)cc(OC)c1 | 65.4% | 17.1% | 44.7% | 50.6% | 42% | 63.1% | 35% | 48.2% | 68% | 36.5% | 30.7% | 11.7% | -3.17% (active) | 58.3 | 38.2% | 35.4% | 58.1% | 39.9% | 63.8% | – |
| CN(Cc1ccccc1)c1nc(Cl)c(C2CC(c3ccccc3)=NN2c2ccccc2)s1 (configuration not stated) | 102% | 79.9% | 90.3% | 101% | 101% | 86.6% | 101% | 98.9% | 93% | 96.6% | 94.2% | 80.8% | 82.3% | 100 | 83.2% | 98.8% | 88.8% | 88.4% | 98.2% | – |
| COc1cc(C(=O)c2c(-c3ccccc3)oc3c(OC)cccc23)cc(OC)c1OC | 6.56% (active) | 12.3% | 42.2% | -0.456% (active) | -3.42% (active) | 30.1% | 2.79% (active) | -26.1% (active) | 71.1% | 3.87% (active) | 5.88% (active) | 8.2% (active) | 7.41% (active) | 25 | 17.2% | -42.3% (active) | 30.2% | 12.2% | 59.9% | – |
| C=C1C(=O)O[C@H]2[C@H]1CC/C(COC(=O)c1cc3cc(Cl)ccc3[nH]1)=C\CC[C@@]1(C)O[C@@H]21 | -96.1% (active) | -21.1% (active) | -76.9% (active) | -77.8% (active) | -88.7% (active) | -88.3% (active) | 39.2% | -90.4% (active) | -76.3% (active) | -56.9% (active) | -61.1% (active) | -75.9% (active) | -97.3% (active) | 12.6 | -56.3% (active) | – | -78.7% (active) | -93.2% (active) | -83.3% (active) | -88.8% (active) |
